Results reported in the supplement of paper PMC6089552.
In all, about 3,200 compounds went through this assay and about 300 (9.4%) showed activity. Many of the other results were omitted from the sample, so actives are more common in it than they were.

System: A673/TR/shEF
Assay: cell viability (LOESS-normalised, relative to median of negative controls) (log2 ratio); higher = more viable cells (less compound effect), active = hit call of the paper (over 3 MAD below the median)
Conditions: treatment time: 72 h
Method in brief: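 Doxycycline, present or absent from 24 h before compounds, was used to induce EWS-FLI1 shRNA knockdown in A673/TR/shEF Ewing sarcoma cells at 1,500 per well in 384-well plates. Cells then received library compounds at two or more concentrations, or DMSO controls, for three days. Viability was measured by CellTiter-Glo luminescence on an Envision reader, and per-plate LOESS correction, division by the negative-control median and log2 transformation followed.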

[1] = 0.25 µM, library screen: screen1, EWS-FLI1 expression: high (no doxycycline)
[2] = 0.25 µM, library screen: screen1, EWS-FLI1 expression: low (doxycycline-induced shRNA knockdown)
[3] = 2.5 µM, library screen: screen1, EWS-FLI1 expression: high (no doxycycline)
[4] = 2.5 µM, library screen: screen1, EWS-FLI1 expression: low (doxycycline-induced shRNA knockdown)
[5] = 0.25 µM, library screen: screen2, EWS-FLI1 expression: high (no doxycycline)
[6] = 0.25 µM, library screen: screen2, EWS-FLI1 expression: low (doxycycline-induced shRNA knockdown)
[7] = 2.5 µM, library screen: screen2, EWS-FLI1 expression: high (no doxycycline)
[8] = 2.5 µM, library screen: screen2, EWS-FLI1 expression: low (doxycycline-induced shRNA knockdown)
[9] = 0.103 µM, library screen: screen3, EWS-FLI1 expression: high (no doxycycline)
[10] = 0.103 µM, library screen: screen3, EWS-FLI1 expression: low (doxycycline-induced shRNA knockdown)
[11] = 0.308 µM, library screen: screen3, EWS-FLI1 expression: high (no doxycycline)
[12] = 0.308 µM, library screen: screen3, EWS-FLI1 expression: low (doxycycline-induced shRNA knockdown)
[13] = 0.926 µM, library screen: screen3, EWS-FLI1 expression: high (no doxycycline)
[14] = 0.926 µM, library screen: screen3, EWS-FLI1 expression: low (doxycycline-induced shRNA knockdown)
[15] = 2.8 µM, library screen: screen3, EWS-FLI1 expression: high (no doxycycline)
[16] = 2.8 µM, library screen: screen3, EWS-FLI1 expression: low (doxycycline-induced shRNA knockdown)
[17] = 8.3 µM, library screen: screen3, EWS-FLI1 expression: high (no doxycycline)
[18] = 8.3 µM, library screen: screen3, EWS-FLI1 expression: low (doxycycline-induced shRNA knockdown)
[19] = 25 µM, library screen: screen3, EWS-FLI1 expression: high (no doxycycline)
[20] = 25 µM, library screen: screen3, EWS-FLI1 expression: low (doxycycline-induced shRNA knockdown)
[21] = 0.025 µM, library screen: screen1, EWS-FLI1 expression: high (no doxycycline)
[22] = 0.025 µM, library screen: screen1, EWS-FLI1 expression: low (doxycycline-induced shRNA knockdown)
[23] = 25 µM, library screen: screen1, EWS-FLI1 expression: high (no doxycycline)
[24] = 25 µM, library screen: screen1, EWS-FLI1 expression: low (doxycycline-induced shRNA knockdown)

Measured: cell viability (log2)

COc1cccc(CN2CCN(Cc3c[nH]c4ccccc34)CC2)c1
inactive: [1] 0.11 | [2] 0.105 | [3] 0.138 | [4] 0.0572

NC[C@H](O)c1ccc(O)c(O)c1
inactive: [1] 0.152 | [2] -0.0124 | [5] 0.069 | [6] 0.102 | [3] 0.127 | [4] 0.154 | [7] 0.0755 | [8] 0.101

NCC(O)c1ccc(O)c(O)c1 (configuration not stated)
active: [5] -0.177
inactive: [6] 0.0558 | [7] 0.0351 | [8] -0.00208

CNC[C@H](O)c1ccc(O)c(O)c1
inactive: [9] 0.00528 | [10] 0.0495 | [1] 0.106 | [2] 0.0509 | [5] 0.169 | [6] 0.0474 | [11] 0.079 | [12] 0.091 | [13] 0.0631 | [14] 0.0893 | [3] 0.183 | [4] 0.209 | [7] 0.122 | [8] 0.099 | [15] 0.0488 | [16] 0.0524 | [17] -0.00361 | [18] 0.0638 | [19] 0.098 | [20] 0.00995

CS(=O)(=O)CCCCN=C=S
inactive: [1] 0.17 | [2] 0.115 | [3] 0.227 | [4] 0.0923

NS(O)(O)Cc1noc2ccccc12
inactive: [5] 0.153 | [6] 0.0786 | [7] 0.183 | [8] 0.124

O=C(c1cc(-c2ccccc2)nc2ccccc12)N1CCN(c2ccccc2)CC1
inactive: [1] 0.112 | [2] 0.0402 | [3] 0.113 | [4] 0.188

CC1CN(C(=O)c2cc(-c3ccccc3)nc3ccccc23)CC(C)O1 (configuration not stated)
active: [1] -2.9 | [2] -2.55
inactive: [3] 0.0982 | [4] 0.0382

O=C(c1cc(-c2ccccc2)nc2ccccc12)N1CCCC1
inactive: [1] 0.0657 | [2] 0.0915 | [3] 0.129 | [4] -0.0754

Cc1cccc(C)c1OCC(N)C(C)C (configuration not stated)
inactive: [5] 0.0355 | [6] -0.033 | [7] 0.0196 | [8] 0.00962

COc1cccc2c1CCC1CC(=O)CC[C@]21C (some centres not stated)
inactive: [1] 0.0982 | [2] 0.0827 | [3] 0.058 | [4] 0.11

OC[C@@H](O)[C@@H](O)C(O)[C@H](O)[C@@H](O)CO (some centres not stated)
inactive: [1] 0.0348 | [2] 0.0046 | [3] 0.138 | [4] 0.018

CC(C)NC[C@H](O)COc1cccc2ccccc12
inactive: [5] 0.141 | [6] 0.0581 | [7] 0.131 | [8] 0.11

C=CCc1ccccc1OCC(O)CNC(C)C (configuration not stated)
inactive: [1] 0.0845 | [2] 0.135 | [6] 0.0871 | [3] 0.0928 | [4] 0.0547 | [7] 0.0869 | [8] 0.156
active: [5] -0.203

CC(C)NCC(O)COc1cccc2ccccc12 (configuration not stated)
inactive: [1] 0.149 | [2] 0.0263 | [5] 0.19 | [6] 0.128 | [3] 0.146 | [4] -0.0491 | [7] 0.0197 | [8] 0.0681

CN1[C@@H]2CC[C@@H]1CC(OC(c1ccccc1)c1ccccc1)C2 (some centres not stated)
inactive: [1] 0.132 | [2] 0.107 | [5] 0.135 | [6] 0.0858 | [3] 0.0835 | [4] 0.0797 | [7] 0.114 | [8] 0.0926

O=C(Nc1ccccc1)Nc1ccccc1
inactive: [1] -0.0389 | [2] 0.0106 | [3] 0.0741 | [4] -0.00546

O=C(Cc1ccccc1)NO
inactive: [1] 0.111 | [2] 0.0668 | [3] 0.126 | [4] 0.0445

O=C(CCCCCCC(=O)Nc1ccccc1)NO
active: [17] -1.12 | [18] -0.391 | [19] -2.67 | [20] -1.56
inactive: [9] 0.0138 | [10] 0.0808 | [5] 0.16 | [6] 0.101 | [11] 0.0409 | [12] 0.115 | [13] 0.0465 | [14] 0.156 | [7] 0.0836 | [8] 0.0743 | [15] -0.083 | [16] -0.944

Cc1c2oc3c(C)ccc(C(=O)NC4C(=O)NC(C(C)C)C(=O)N5CCCC5C(=O)N(C)CC(=O)N(C)C(C(C)C)C(=O)OC4C)c3nc-2c(C(=O)NC2C(=O)NC(C(C)C)C(=O)N3CCCC3C(=O)N(C)CC(=O)N(C)C(C(C)C)C(=O)OC2C)c(N)c1=O (configuration not stated)
active: [1] -4.25 | [2] -4.25 | [3] -4.23 | [4] -4.26

COc1ccc(OC)c(CN2CCN(Cc3ccc([N+](=O)[O-])cc3)CC2)c1
inactive: [1] 0.0199 | [2] 0.014 | [3] -0.0107 | [4] 0.0533

O=C(O)c1cc2cc(F)ccc2[nH]1
inactive: [1] 0.0776 | [2] -0.00933 | [6] 0.0925 | [3] 0.156 | [4] 0.00267 | [7] 0.154 | [8] 0.0908
active: [5] -0.173

O=C(O)c1cc2ccccc2[nH]1
inactive: [1] 0.123 | [2] 0.0929 | [3] 0.0969 | [4] 0.132

O=C(O)c1cc2cc(Cl)ccc2[nH]1
inactive: [1] 0.0631 | [2] -0.00653 | [3] 0.106 | [4] 0.0362

Cn1cnnc1SCC(=O)N1c2ccccc2CCc2ccccc21
inactive: [1] 0.0935 | [2] 0.0627 | [3] 0.0921 | [4] 0.0613

N#C/C(=C\c1ccc(O)c(O)c1)C(=O)NCCc1ccccc1
inactive: [5] 0.142 | [6] 0.0983 | [7] 0.163 | [8] 0.0697

N#C/C(=C\c1ccc(O)c(O)c1)C(=O)Nc1ccccc1
active: [3] -0.16 | [23] -0.692
inactive: [21] 0.188 | [22] -0.0571 | [1] 0.155 | [2] 0.0428 | [5] 0.0861 | [6] 0.0194 | [4] 0.0541 | [7] 0.105 | [8] 0.00853 | [24] 0.0298

N#C/C(=C\c1ccc(O)c(O)c1)C(=O)NCc1ccccc1
inactive: [21] 0.245 | [22] 0.0652 | [1] 0.23 | [2] 0.104 | [5] 0.0885 | [6] 0.0797 | [7] 0.253 | [8] 0.0805 | [24] -0.0381
active: [3] -0.573 | [4] -0.157 | [23] -0.423

C[C@H](NC(=O)/C(C#N)=C/c1ccc(O)c(O)c1)c1ccccc1
inactive: [5] 0.133 | [6] 0.0775 | [7] 0.118 | [8] 0.0876

O=C(O)c1cc([N+](=O)[O-])ccc1NCCCc1ccccc1
inactive: [1] 0.00351 | [2] 0.0513 | [5] 0.0917 | [6] 0.092 | [3] -0.0108 | [4] 0.0086 | [7] 0.0503 | [8] 0.0316

CC(C)c1cc(/C=C(\C#N)C(=O)NCCCc2ccccc2)cc(C(C)C)c1O
active: [3] -0.147 | [23] -0.351
inactive: [21] 0.249 | [22] 0.00192 | [1] 0.255 | [2] -0.0227 | [4] 0.113 | [24] 0.147

O=C(O)Cc1ccc(O)c(O)c1
inactive: [5] 0.133 | [6] -0.00472 | [7] 0.0419 | [8] 0.108

N#C/C(=C\c1ccc(O)c(O)c1)C(=O)NCCCc1ccccc1
inactive: [5] 0.175 | [6] 0.0501 | [7] 0.049 | [8] 0.115

C[C@@H](NC(=O)/C(C#N)=C/c1ccc(O)c(O)c1)c1ccccc1
inactive: [5] 0.139 | [6] -0.0177 | [7] 0.152 | [8] 0.00798

CC(=O)O[C@H]1CC[C@@]2(C)C(CC[C@]3(C)C2C(=O)C=C2C4[C@@H](C)[C@H](C)CC[C@]4(C(=O)O)CC[C@]23C)C1(C)C (some centres not stated)
inactive: [1] 0.0834 | [2] -0.0467 | [3] 0.137 | [4] -0.0143

Cc1nnc(SCC(=O)N2c3cc(C)c(C)cc3-c3c(ssc3=S)C2(C)C)s1
inactive: [1] 0.0437 | [2] 0.1 | [3] 0.106 | [4] 0.371

COc1cc(CN2CCN(Cc3ccccc3Br)CC2)cc(OC)c1OC
inactive: [1] 0.141 | [2] 0.0128 | [3] 0.124 | [4] -0.0338

COCCCN1C(=O)C(=Cc2sccc2C)SC1=S
inactive: [1] 0.112 | [2] 0.0557 | [3] 0.117 | [4] -0.0013

CC1=C(C(=O)Nc2ccccc2Cl)C(c2ccc(F)cc2)NC(=S)N1 (configuration not stated)
inactive: [1] 0.0751 | [2] -0.00334 | [3] 0.0684 | [4] -0.0806

CC(=O)CCC(=O)O
inactive: [1] 0.109 | [2] -0.0377 | [3] 0.149 | [4] 0.116

Nc1ccccc1C(=O)CC(N)C(=O)O (configuration not stated)
inactive: [1] 0.119 | [2] 0.0475 | [3] 0.0296 | [4] 0.178

Clc1ccc(COC(Cn2ccnc2)c2ccc(Cl)cc2Cl)cc1 (configuration not stated)
inactive: [9] -0.00584 | [10] 0.0214 | [1] 0.00613 | [2] -0.0476 | [11] 0.00202 | [12] -0.00564 | [13] 0.0175 | [14] 0.0368 | [3] 0.0561 | [4] 0.0348 | [15] -0.113 | [16] 0.0131 | [17] -0.0802 | [18] 0.0353 | [20] -0.0458
active: [19] -0.429

Clc1ccc(COC(Cn2ccnc2)c2ccc(Cl)cc2Cl)c(Cl)c1 (configuration not stated)
inactive: [9] 0.0363 | [10] 0.054 | [1] 0.11 | [2] -0.0145 | [11] 0.0264 | [12] 0.0988 | [13] 0.0504 | [14] 0.0737 | [3] 0.143 | [4] 0.0636 | [15] 0.00663 | [16] 0.0754 | [17] -0.0261 | [18] 0.0596 | [19] -0.0834 | [20] 0.0583

Clc1ccc(CSC(Cn2ccnc2)c2ccc(Cl)cc2Cl)cc1 (configuration not stated)
inactive: [1] 0.0547 | [2] -0.0713 | [3] 0.0724 | [4] -0.143
